“And” between values parts separate entries of the source, which are not always exact repeats. Equal entries are not always repeated. Some compounds were tested as several samples or in several runs, with calls that do not always agree. The source made the active and inactive calls. How the calls were made is not given here.
Key:
[1] = kinase inhibitors against Plasmodium liver-stage infection, cell-based, known kinase inhibitor set, luminescence, hepatoma host viability (AID 624392); details: Plasmodium liver stage in hepatoma cells, luciferase luminescence, concentration not given here; liver cell % of control: measured here: host liver cell viability; parasite % of control: stronger effect = lower value;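 further: infected cells incubated roughly two days before readout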
[2] = modulators of glucocorticoid suppression of NF-kB, cell-based, luciferase, IL-1B stimulus, dexamethasone (AID 624486); details: NF-kB luciferase reporter, IL-1B + dexamethasone, luminescence; percent of negative control (+Dex): actives lie on both sides, concentration not given here; z-score: measured here: IL-1B alone, no Dex;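 on percent of negative control (+Dex): 100% = mean signal of vehicle control wells on the plate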
[3] = molecular target: Cellular tumor antigen p53 (Homo sapiens) (UniProt P04637); assay: kinase inhibitors altering GFP-p53 stability in HPV16-positive cells, imaging, known kinase inhibitor set, EGFP/DsRed ratio (AID 1053116); details: stronger effect = higher value; EGFP object count: measured here: GFP-p53 positive objects count;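 further: cells exposed to compounds for 24 h at 37 °C before reading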
[4] = IRF3 reporter activation in THP-1 macrophages, cell-based, PMA-stimulated THP-1, luminescence (AID 1053176); details: PMA-differentiated THP-1, IRF3 reporter luminescence; stronger effect = higher value

Cellular tumor antigen p53 (Homo sapiens), sequence (P04637 whole entry, looked up): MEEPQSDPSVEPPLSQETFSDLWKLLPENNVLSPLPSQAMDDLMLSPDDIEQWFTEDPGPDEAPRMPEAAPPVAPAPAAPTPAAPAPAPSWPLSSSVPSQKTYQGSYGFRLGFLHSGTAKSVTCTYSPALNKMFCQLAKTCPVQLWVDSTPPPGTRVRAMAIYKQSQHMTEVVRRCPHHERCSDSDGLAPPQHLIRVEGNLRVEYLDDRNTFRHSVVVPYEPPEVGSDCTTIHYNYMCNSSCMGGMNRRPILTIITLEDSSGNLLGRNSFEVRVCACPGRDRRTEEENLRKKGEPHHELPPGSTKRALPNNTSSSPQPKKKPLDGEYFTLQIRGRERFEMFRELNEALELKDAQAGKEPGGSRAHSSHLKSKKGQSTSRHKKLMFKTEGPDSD

SMILES | liver cell % of control [1] | parasite % of control [1] | percent of negative control (+Dex) [2] | z-score [2] | EGFP object count [3] | EGFP/DsRed ratio [3] | fraction signal [4]
COc1cc[nH]c1C=C1C(=O)Nc2ccc([N+](=O)[O-])c(N3CCC(O)C3)c21 (stereo not given) | 102% | 15.7% (inactive) | 29.5% (active) | -7.83 | 3.5 | 0.0609 (inactive) | -0.018 (inactive)
O=C1NC(=NCc2c(Cl)cccc2Cl)SC1=Cc1ccc2ncccc2c1 | 106% | 51.5% (inactive) | 101% (inactive) | 0.16 | 2.5 | 0.0754 (inactive) | -0.009 (inactive)
CN(C)CC1CCn2c(c(C3=C(c4cn(C)c5ccccc45)C(=O)NC3=O)c3ccccc32)C1 (stereo not given) | 80.7% and 77.1% | 27.7% (inactive) and 36.4% (inactive) | 97% (inactive) and 96.5% (inactive) | -0.715 and -0.17 | 13.5 and 7.5 | 0.0249 (inactive) and 0.0159 (inactive) | -0.0005 (inactive) and -0.0055 (inactive)
Cc1cc(C)c2c(n1)sc1c(N)ncnc12 | 173% | 24.3% (inactive) | 68.5% (active) | -2.76 | 2.5 | 0.0145 (inactive) | 0.0035 (inactive)
CC(=C1SC(=NCc2cccs2)NC1=O)c1ccc2ncccc2c1 | 89.5% | 33.7% (inactive) | 92.5% (inactive) | -0.085 | 5 | 0.0357 (inactive) | -0.009 (inactive)
O=C1Nc2ccc(F)c3c(OCCO)cc(-c4ccc[nH]4)c1c23 | 83.9% | 52.1% (inactive) | 105% (inactive) | 1.54 | 6 | 0.192 (inactive) | -0.016 (inactive)
Cn1cc(C2=C(c3ccccc3C(F)(F)F)C(=O)NC2=O)c2ccccc21 | 149% | 31% (inactive) | 114% (inactive) | 0.1 | 32.5 | 0.646 (inactive) | 0.01 (inactive)
Fc1ccc(-c2c(-c3ccncc3)[nH]c3nccnc23)cc1 | 183% | 30.2% (inactive) | 110% (inactive) | -0.915 | 4 | 0.101 (inactive) | -0.02 (inactive)
Cn1cc(C2=C(c3cn(C)c4ccccc34)C(=O)NC2=O)c2ccccc21 | 115% | 66.6% (inactive) | 110% (inactive) | -0.485 | 25.5 | 0.17 (inactive) | -0.001 (inactive)
CC(C)Nc1ncc2cc(Oc3ccc(F)cc3F)c(=O)n(C)c2n1 | 99.2% | 50.9% (inactive) | 95.5% (inactive) | -0.005 | 1 | 0.00675 (inactive) | -0.0005 (inactive)
O=C1NC(=NC(CO)Cc2ccccc2)SC1=Cc1ccc2ncccc2c1 (stereo not given) | 107% and 106% | 258% (inactive) and 60% (inactive) | 91.5% (inactive) and 102% (inactive) | -0.515 and 0.03 | 6.5 and 4 | 0.117 (inactive) and 0.195 (inactive) | -0.0075 (inactive) and -0.0115 (inactive)
Cn1cc(C2=C(c3cn(CCCCN)c4ccccc34)C(=O)NC2=O)c2ccccc21 | 117% | 65.7% (inactive) | 98.5% (inactive) | 0.945 | 3.5 | 0.117 (inactive) | 0.01 (inactive)
Cn1cc(C2=C(c3cccc(OCC(O)CO)c3)C(=O)NC2=O)c2ccccc21 (stereo not given) | 160% and 129% | 22.3% (inactive) and 22.7% (inactive) | 136% (active) and 100% (inactive) | -1.71 and 0.045 | 7 and 9.5 | 0.14 (inactive) and 0.372 (inactive) | 0.0035 (inactive) and -0.0025 (inactive)
COc1ccc2c(C3=C(c4cn(C)c5ccccc45)C(=O)NC3=O)cn(C)c2c1 | 79.3% | 31.4% (inactive) | 113% (inactive) | -1.48 | 66 | 0.456 (inactive) | -0.007 (inactive)
CCc1c(C)nc2sc3c(N)ncnc3c2c1C | 221% | 5.86% (inactive) | 53.5% (active) | -4.42 | 3.5 | 0.129 (inactive) | -0.001 (inactive)
CNCC#Cc1c(F)ccc2c1C(=Cc1[nH]ccc1OC)C(=O)N2 | 149% | 6.77% (inactive) | 162% (active) | 1.97 | 39 | 0.619 (inactive) | -0.0115 (inactive)
COc1ccc(C2=C(c3cn(C)c4ccccc34)C(=O)NC2=O)cc1OC | 215% | 12.7% (inactive) | 100% (inactive) | -0.425 | 13 | 0.28 (inactive) | -0.003 (inactive)
Cn1c(=O)c(Sc2ccccc2F)cc2cnc(NC3CCOCC3)nc21 | 103% | 68.5% (inactive) | 107% (inactive) | 0.685 | 2 | 0.0407 (inactive) | -0.0075 (inactive)
Cc1nc2sc3c(N)ncnc3c2c(C)c1C | 140% | 42% (inactive) | 77.5% (inactive) | -1.64 | 5 | 0.308 (inactive) | -0.003 (inactive)
Nc1c(C(=O)c2cccc(C(O)(CO)CO)c2)cnn1-c1ccc(F)cc1 | 95.6% | 51.5% (inactive) | 104% (inactive) | 0.905 | 3 | 0.0614 (inactive) | 0.0095 (inactive)

SMILES | liver cell % of control [1] | parasite % of control [1] | percent of negative control (+Dex) [2] | z-score [2] | EGFP object count [3] | EGFP/DsRed ratio [3] | fraction signal [4]
Cn1cc(C2=C(c3ccccc3[N+](=O)[O-])C(=O)NC2=O)c2ccccc21 | 80.1% | 121% (inactive) | 147% (active) | -1.21 | 19 | 0.315 (inactive) | 0.0035 (inactive)
Nc1c(C(=O)c2cccc(-c3ccncc3)c2)cnn1-c1ccc(F)cc1F | 92.7% | 53.9% (inactive) | 102% (inactive) | 0.04 | 5 | 0.0527 (inactive) | -0.009 (inactive)
CC(C)(O)CCc1cccc(C(=O)c2cnn(-c3ccc(F)cc3)c2N)c1 | 105% | 56.9% (inactive) | 110% (inactive) | 0.16 | 1.5 | 0.0442 (inactive) | 0.0185 (inactive)
COc1cccc(C2=C(c3cn(C)c4ccccc34)C(=O)NC2=O)c1 | 216% | 15.4% (inactive) | 110% (inactive) | -0.735 | 9.5 | 0.204 (inactive) | -0.003 (inactive)
CCNC(=O)C1CCCN2C(=O)CCC(NC(=O)C(Cc3ccc(OP(=O)(O)O)cc3)NC(C)=O)C(=O)N12 (stereo not given) | 95% | 44.7% (inactive) | 102% (inactive) | 0.145 | 6 | 0.215 (inactive) | -0.0005 (inactive)
O=C1NC(=NCc2cccs2)OC1=Cc1ccc2ncccc2c1 | 113% | 64.9% (inactive) | 55% (active) | -4.77 | 3.5 | 0.0818 (inactive) | -0.0135 (inactive)
COc1cccc(C(=O)c2sc(Nc3ccc(N4CCN(C(C)C)CC4)cc3)nc2N)c1 | 86.7% | 389% (inactive) | 112% (inactive) | 1.07 | 2.5 | 0.139 (inactive) | -0.02 (inactive)
COc1ccc(CCN=C2NC(=O)C(=Cc3ccc4ncccc4c3)S2)cc1 | 99.3% | 48.7% (inactive) | 100% (inactive) | 0.55 | 3 | 0.381 (inactive) | 0.001 (inactive)
CC(=O)NC(Cc1ccc(OP(=O)(O)O)cc1)C(=O)NC1CCC(=O)N2CCCC(C(=O)NCc3ccc(Cl)cc3)N2C1=O (stereo not given) | 96.1% | 45.1% (inactive) | 95.5% (inactive) | 0.05 | 3.5 | 0.276 (inactive) | -0.003 (inactive)
O=C1NC(=NCC(CO)c2ccccc2)SC1=Cc1ccc2ncccc2c1 (stereo not given) | 106% | 72.5% (inactive) | 86% (inactive) | -0.105 | 0.5 | 0.00131 (inactive) | 0.006 (inactive)
CS(=O)(=O)N1CCC(n2c(=O)c(Oc3ccc(F)cc3F)cc3cnc(NC4CCOCC4)nc32)CC1 | 112% | 64.5% (inactive) | 95% (inactive) | -0.51 | 2 | 0.107 (inactive) | 0.0035 (inactive)
Fc1ccc(-c2c(-c3ccncc3)[nH]c3cccnc23)cc1 | 141% | 1.58% (active) | 95% (inactive) | 0.075 | 6 | 0.15 (inactive) | -0.0095 (inactive)
Cn1cc(C2=C(c3cn(CCCCO)c4ccccc34)C(=O)NC2=O)c2ccccc21 | 84% | 14.3% (inactive) | 108% (inactive) | -1.57 | 32.5 | 0.668 (inactive) | -0.005 (inactive)
Cn1cc(C2=C(c3c4n(c5ccccc35)CCCC4)C(=O)NC2=O)c2ccccc21 | 77.8% | 85.7% (inactive) | 100% (inactive) | 0.55 | 5.5 | 0.0663 (inactive) | 0.0055 (inactive)
Cn1cc(C2=C(c3c4n(c5ccccc35)CCNC4)C(=O)NC2=O)c2ccccc21 | 79.3% | 40.6% (inactive) | 97.5% (inactive) | -0.32 | 25 | 0.0526 (inactive) | -0.007 (inactive)
O=C1NC(=NCCc2ccc(F)cc2)SC1=Cc1ccc2ncccc2c1 | 127% | 57.5% (inactive) | 99.5% (inactive) | 0.5 | 1.5 | 0.0132 (inactive) | 0.0035 (inactive)
O=C1C(c2c[nH]c3ccccc23)=C(c2c[nH]c3ccccc23)C(=O)N1O | 107% | 29% (inactive) | 94% (inactive) | -1.25 | 5.5 | 0.0849 (inactive) | 0.0015 (inactive)
CC(=O)NC(Cc1ccc(OP(=O)(O)O)cc1)C(=O)NC1CCC(=O)N2CCCC(C(=O)NCc3cccc4ccccc34)N2C1=O (stereo not given) | 98.5% | 45.1% (inactive) | 100% (inactive) | -0.165 | 8 | 0.214 (inactive) | -0.0075 (inactive)
CS(=O)(=O)N1CCC(Nc2ncc(C(=O)c3c(F)cccc3F)c(N)n2)CC1 | 89.5% | 70.6% (inactive) | 88.5% (inactive) | -0.28 | 2 | 0.123 (inactive) | -0.005 (inactive)
CNc1ncc2cc(Oc3ccc(F)cc3F)c(=O)n(C)c2n1 | 109% | 65.3% (inactive) | 94.5% (inactive) | 1.49 | 2.5 | 0.0112 (inactive) | -0.001 (inactive)

— PubChem BioAssay
